High-throughput results as filed in PubChem BioAssay.
In the library only some 2% were active in any assay of this set; here they are far more common.
HER2 expr 66K: Her2 kinase expression inhibition | SKBR-3 HER2 protein level, AlphaScreen, 18-24 h; stronger effect = lower value | P04626 | hit rate 0.69% among 65,000 | HER2 level % of control, % at 10 µM | AID 645;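 active = HER2 level under 5% of the carrier-only control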;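 also: lower value means stronger loss of Her2 protein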
Jurkat tox 60K: cytotoxic compounds reducing Jurkat cell viability; Jurkat E6.1 viability, ATP luminescence, 48 h; inhibition, % at 4 µM; hit rate 1.2% among 56,000; AID 463;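 active = inhibition above the mean inhibition of all tested compounds plus 3 SD, cut at about 28% in these data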
SK-BR-3 tox 24h: SK-BR-3 proliferation inhibitors | SK-BR-3 viability, CellTiter-Glo ATP luminescence, 24 h; stronger effect = lower value | viability, % at 10 µM | AID 847 | hit rate 0.47% among 41,000;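 active = viability at or below the median of all test compounds minus 3 SD, in both replicates if run twice, cut at about 45% in these data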
Each line names hits and unclear results; the compound was inactive in the other large screens.

CCn1c(CN2CCCCCC2=O)nnc1SCc1cnc(-c2ccccc2)s1	none (no result: SK-BR-3 tox 24h)
COc1ccc(OC)c(N(CC(=O)N2CCN(c3cc(Cl)ccc3C)CC2)S(C)(=O)=O)c1	none
CCOc1cc(N2CCOCC2)c(OCC)cc1NS(=O)(=O)c1ccc(Cl)s1	Jurkat tox 60K 69 (no result: SK-BR-3 tox 24h)
O=C(Cn1nc(C(F)(F)F)c2c1CCC2)N1CCN(c2ccccc2)CC1	none
Cc1c(C(=O)OCC2CCCO2)[nH]c2c1C(=O)CC(c1ccco1)C2 (configuration not stated)	Jurkat tox 60K 78
COc1ccc(Cl)c(Cn2c(NCc3ccco3)nc3c2c(=O)n(C)c(=O)n3C)c1	HER2 expr 66K -26
CCOC(=O)c1[nH]c(COC(=O)C2CC(=O)N(Cc3ccccc3)C2)c(C(=O)OCC)c1C (configuration not stated)	none (no result: SK-BR-3 tox 24h)
O=C(c1ccco1)N1CCN(S(=O)(=O)Cc2ccc(Cl)cc2)CC1	none
O=C(Nc1ccc(S(=O)(=O)N2CCOCC2)cc1)c1ccc(Cl)cc1	none (no result: SK-BR-3 tox 24h)
CCOCCOC(=O)c1[nH]c2c(c1C)C(=O)CC(c1ccc(N(C)C)cc1)C2 (configuration not stated)	none (no result: SK-BR-3 tox 24h)
COc1ccc(C(=O)CSc2nnc(Cn3cnc4ccccc43)o2)cc1	Jurkat tox 60K 92
COC(=O)c1cc2ccsc2n1CC(=O)Nc1cc(Cl)ccc1OC	Jurkat tox 60K 86 (no result: SK-BR-3 tox 24h)
O=C(CCCn1c(=O)c2ccccc2n(Cc2ccccc2)c1=O)NCc1ccco1	none
COc1ccc(S(=O)(=O)n2nc(OC(=O)c3ccccc3Br)cc2N)cc1	none
O=C1CC(Sc2nnnn2C2CCCCC2)C(=O)N1c1ccccc1 (configuration not stated)	HER2 expr 66K -3.2 (no result: SK-BR-3 tox 24h)
CCOC(=O)C1CCN(C(=O)c2cc3c(-c4ccc(OC)c(OC)c4)nn(C)c3s2)CC1	none (no result: SK-BR-3 tox 24h)
Cc1cc(/N=C/C=C2\N(C)c3ccccc3C2(C)C)n(CCC#N)n1	none (no result: SK-BR-3 tox 24h)
COc1ccc(C(=O)CSc2nnc(Cc3ccccc3)o2)cc1	none
COc1cc(C2Nc3ccc4ncccc4c3C3=C2C(=O)CCC3)ccc1O (configuration not stated)	Jurkat tox 60K 81
CC1(C)NC(=O)N(CC(O)CN2C(=O)NC(C)(C)C2=O)C1=O	SK-BR-3 tox 24h 43
CCOCCn1c(CN2CCOCC2)nc2c1c(=O)[nH]c(=O)n2C	none (no result: SK-BR-3 tox 24h)
Cc1noc(/C=C/N(C)C)c1S(=O)(=O)N1CCC(C(=O)O)CC1	none (no result: SK-BR-3 tox 24h)
CCOc1ccccc1NS(=O)(=O)c1ccc(OC)c(OC)c1	none
COc1cccc(-c2nnc(Nc3nc4c(F)cccc4s3)o2)c1	none
O=C1OCCC1Sc1nc2cc(Cl)ccc2s1 (configuration not stated)	none (no result: SK-BR-3 tox 24h)
O=C(CSc1n[nH]c(-c2ccccc2O)n1)N1CCCc2ccccc21	Jurkat tox 60K 62 (no result: SK-BR-3 tox 24h)
c1ccc2c(N3CCCCC3)nc(N3CCCC3)nc2c1	none (no result: SK-BR-3 tox 24h)
CCOCCCNC(=O)C(NC(=O)c1ccc2c(c1)OCO2)c1ccc(OC)cc1 (configuration not stated)	none (no result: Jurkat tox 60K)
COc1ccc(Cn2c(CCC(=O)NCc3ccco3)nc3cccnc32)cc1	none (no result: SK-BR-3 tox 24h)
Cc1cc(N2CCN(C(c3ccccc3)c3ccc(Cl)cc3)CC2)n2ncnc2n1 (configuration not stated)	none (no result: SK-BR-3 tox 24h)
CCOC(=O)c1[nH]c2ccc(OC)cc2c1NC(=O)OC	none
CC(C)c1nnc(NC(=O)CCS(=O)(=O)c2nc(-c3cccs3)cc(C(F)(F)F)n2)s1	HER2 expr 66K -19
O=C(NCc1cccnc1)NC1(C(F)(F)F)Oc2ccc(Cl)cc2O1 (configuration not stated)	Jurkat tox 60K 45 (no result: SK-BR-3 tox 24h)
CC(Oc1ccc(Cl)cc1Cl)C(=O)Nc1ccncc1 (configuration not stated)	Jurkat tox 60K 44
COc1cc(CNc2ccc(C)c(C)c2)cc(OC)c1OC	Jurkat tox 60K 88 (no result: SK-BR-3 tox 24h)
O=C(NCC(c1cccnc1)N1CCN(c2ccccc2F)CC1)c1cccc(Cl)c1 (configuration not stated)	none (no result: Jurkat tox 60K, SK-BR-3 tox 24h)
C=CCn1c(SCc2c(C)noc2C)nc2sc3c(c2c1=O)CCCCC3	none
C=CCn1c(N)c(C(=O)NCCC2=CCCCC2)sc1=S	none (no result: Jurkat tox 60K, SK-BR-3 tox 24h)
O=C(Nc1cccc(NS(=O)(=O)c2ccc(S(=O)(=O)NC3CC3)cc2)c1)c1ccccn1	none
CCOC(=O)Nc1c(C(=O)OC)[nH]c2cc(OC)ccc12	Jurkat tox 60K 43
Brc1cccc(-c2nnc(-c3ccccc3)o2)c1	none (no result: SK-BR-3 tox 24h)
O=C(O)C1CCC(=O)N1Cc1ccccc1Cl (configuration not stated)	none (no result: SK-BR-3 tox 24h)
O=C(Nc1nnc(C2CC2)o1)c1ccc(S(=O)(=O)N2CCCc3ccccc32)cc1	Jurkat tox 60K 102 (no result: SK-BR-3 tox 24h)
COC(=O)C(CC(=O)c1ccc(Br)cc1)n1ccnc1 (configuration not stated)	none
CCOc1ccc2[nH]c(C)c(CN(C)C)c(=O)c2c1	none
Nc1c(Br)cc(Br)c(N2CCCC2=O)c1Br	none
CCCn1nnc(NC(=O)C(C)Oc2ccc(Cl)cc2Cl)n1 (configuration not stated)	none
COc1ccc(C2NC(=O)c3n[nH]c(C)c32)c(OC)c1 (configuration not stated)	none (no result: SK-BR-3 tox 24h)
COCc1cc(C)nc(N)c1C#N	none (no result: Jurkat tox 60K)
CC1CC(C)(C)Nc2ccc(OC(=O)c3ccco3)cc21 (configuration not stated)	HER2 expr 66K -31, SK-BR-3 tox 24h 20
CC(CCc1ccccc1)NC(=O)CSc1nc(N)cc(N)n1 (configuration not stated)	none (no result: SK-BR-3 tox 24h)
Cc1cccc(Nc2nc(-c3ccccn3)cs2)n1	HER2 expr 66K -21
Cc1cc(C)n(-c2nnc(C)n2/N=C/c2ccco2)n1	none (no result: Jurkat tox 60K)
CC(=O)Nc1nonc1NC(C)=O	none
FC(F)C(F)(F)C(F)(F)C(F)(F)c1cc(-c2ccccc2)n[nH]1	none (no result: SK-BR-3 tox 24h)
CCC(=O)N1CCN(c2ccccc2NC(=O)COc2ccccc2Cl)CC1	none
Cc1c(C(=O)N2CCOCC2)[nH]c2c1C(=O)CC(c1ccccc1Cl)C2 (configuration not stated)	Jurkat tox 60K 82
CCOC(=O)C1=C(CNCc2ccc(C)cc2)NC(=O)NC1c1ccc(OC)cc1 (configuration not stated)	Jurkat tox 60K 35
Cc1nnc(Sc2nc(Sc3nnc(C)s3)nc(N3CCN(C)CC3)n2)s1	HER2 expr 66K -33, Jurkat tox 60K 101
CCOC(=O)c1sc(NC(=O)CSc2n[nH]c(-c3ccccc3)n2)c(C#N)c1C	none
CC(=O)c1cc2c(cc1NS(=O)(=O)c1ccc(C)cc1)OCCO2	Jurkat tox 60K 76
O=C(Nc1ccccc1)N1CCC(c2nc(-c3ccc(S(=O)(=O)N4CCOCC4)cc3)no2)CC1	Jurkat tox 60K 33
c1coc(-c2nn3c(Cn4nnc5ccccc54)nnc3s2)c1	none
CSc1nc(-c2ccccc2O)nc(-c2ccccc2O)n1	none
CC(=O)Nc1cc(OC(C)=O)c2nonc2c1OC(C)=O	HER2 expr 66K -6.9, SK-BR-3 tox 24h 2.2
COc1ccc(C2CC(c3c(O)cc(C)oc3=O)=NCCS2)c(OC)c1 (configuration not stated)	Jurkat tox 60K 95 (no result: SK-BR-3 tox 24h)
